Reference: PubChem BioAssay (NCATS)
Records with an inconclusive call do not appear. Activity calls are given as the source filed them. The call rests on the fitted dose curve; in most records, active means well fitted cell-killing curve with a large enough effect; inconclusive means small, poorly fitted or top-dose-only effect, or effect the other way; inactive means flat fitted curve, though single readings scatter.

Assay: qHTS of pediatric cancer cell lines to identify multiple opportunities for drug repurposing: Confirmatory screen for control Hh wild type fibroblast cells (AID 1347121); further: nearly all actives have a fitted effect of over 70% in size;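 on activity, negative = cytotoxic: plate controls were DMSO for no effect and bortezomib for full effect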
Settings: viability qHTS; series mostly up to 45.9 µM; activity, negative = cytotoxic: at the top concentration
Source text: Drug repurposing or repositioning has been offered as a strategy for drug development in oncology programs. This approach has special potential for childhood cancers and other rare or orphan diseases, where the expected return on new drug development has been a disincentive to pharmaceuticals.
In this project we exploit the poly-pharmacology of drugs to discover new indications via phenotypic screening of a panel of 19 well-characterized cell lines derived from solid tumors seen in children and adolescents. The goal is to identify approved drugs with previously unrecognized anticancer properties that has the potential to reveal new mechanisms and biological processes involved in carcinogenesis or drug resistance. We employed a titration-based paradigm (quantitative high-throughput screening or qHTS), where all compounds were tested at multiple concentrations for their effect on cell viability. Concentration-response curves (CRCs) were derived directly from the primary screen, and both potency and efficacy values were used to identify compounds with robust bioactivity profiles. We screened the NIH Chemical Genomics Center (NCGC) Pharmaceutical Collection (NPC) and Mechanism Interrogation Plate (MIPE) small molecule collections of approved and investigational compounds against these cell lines; and measured metabolically active cells after 48 hours of compound treatment as a proxy for cell viability.
Assay Submitter: Nathalia J. Martinez, National Center for Advancing Translational Sciences, National Institutes of Health, Rockville, MD, USA; email: natalia.martinez@nih.gov
[1] Shen, M et al. Quantitative high-throughput phenotypic screening of pediatric cancer cell lines identifies multiple opportunities for drug repurposing. Oncotarget 2017 Dec 19;9(4):4758-4772. PMID 29435139.
The cells were obtained from University of North Carolina (UNC), Pediatric Preclinical Testing Program (PPT), and Coriell Institute (CI).
qHTS cell viability assay:
Cells were assayed in growth media at a density of 500-1,000 cells/well. Five microliters of cells were dispensed into 1,536-well, white, solid-bottom, TC-treated plates (Greiner Bio One) using a multidrop dispenser and incubated at 37 degrees C, 5% CO2, under a humidified atmosphere for 5 hours. Twenty-three nanoliters of compounds and controls (neutral control DMSO or positive control bortezomib at final concentration of 2.3 µM) were subsequently transferred by Kalypsys pintool. For primary screens, the MIPE collection was tested at 11-point dilutions (final concentrations range from 0.78 nM to 46 µM) and the NPC collection at 8-point dilutions (final concentrations range from 0.59 nM to 46 µM). Compounds tested in follow-up screens were assayed at 11-point dilutions. Cells were incubated for 48 hours, followed by addition of 3 µL of CellTiter-Glo (Promega). After a 15 min incubation at room temperature, samples were analyzed for luminescence intensity using a ViewLux High-throughput CCD imager equipped with clear filters.
Potency means the concentration at half of the fitted maximal effect.

Row | SMILES | activity, negative = cytotoxic | Potency
1 | CCN[C@@H]1C[C@H](N)[C@@H](OC2OC(CN)=CCC2N)[C@H](O)[C@H]1O[C@H]1OC[C@](C)(O)[C@H](NC)[C@H]1O (stereo partly specified) | 8.41% [at 0.556 µM] (inactive) | 
2 | CC1CCc2c(N3CCC(O)CC3)c(F)cc3c(=O)c(C(=O)O)cn1c23 (stereo unspecified) | 12.5% (inactive) | 
3 | CCN(CC)CCOc1ccc2c(c1)C(=O)c1cc(OCCN(CC)CC)ccc1-2 | -17% (inactive) | 
4 | CCCCCCCCCCC[C@@H](C[C@@H]1OC(=O)[C@H]1CCCCCC)OC(=O)[C@H](CC(C)C)NC=O | 11.3% (inactive) | 
5 | O=C(Oc1cccc2cccnc12)c1ccccc1 | -4.41% (inactive) | 
6 | C=C[C@@]1(C)CC(=O)[C@]2(O)[C@@]3(C)[C@@H](O)CCC(C)(C)[C@@H]3[C@H](O)[C@H](OC(C)=O)[C@@]2(C)O1 | -10.3% (inactive) | 
7 | O=[N+]([O-])c1ccc(/C=N\O)o1 | 5.18% (inactive) | 
8 | O=C(CCCN1CC=C(n2c(=O)[nH]c3ccccc32)CC1)c1ccc(F)cc1 | 10.6% (inactive) | 
9 | CCN1/C(=C/C=C/c2sc3ccccc3[n+]2CC)Sc2ccccc21 |  | 465 nM (active)
10 | COc1ccc(C(=O)c2ccccc2)c(O)c1 | 8.21% (inactive) | 
11 | Nc1nc(Cl)nc2c1ncn2[C@@H]1O[C@H](CO)[C@@H](O)[C@@H]1F | -4.26% (inactive) | 
